Measurements: PubChem BioAssay (NCATS)
Results filed as inconclusive are left out. The source made the active and inactive calls. Calls follow the shape of the dose curve; as a rule, active = well fitted inhibition curve with a large enough effect; inconclusive = small, poorly fitted or top-dose-only effect; inactive = flat fitted curve, though single readings scatter.

Tests used:
Assay in all cases: qHTS profiling for inhibitors of Plasmodium falciparum proliferation (AID 504749); also: nearly all actives have a fitted effect of over 60% in size
Details in all cases: P. falciparum in erythrocytes, SYBR Green DNA, 72 h; series mostly up to 28.7 µM
[1] = test system: CP250
How it was run: (§1)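 P. falciparum-infected erythrocytes (0.3% parasitemia, 2.5% hematocrit final) were exposed to compounds for 72 h at 37 C in 5% CO2, then lysed with SYBR Green buffer overnight at room temperature; parasite DNA fluorescence was normalized to artemisinin and DMSO controls.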

[2] = test system: CP252
How it was run: as §1

[3] = test system: CP256
How it was run: as §1

[4] = test system: CP260
How it was run: as §1

[5] = test system: CP262
How it was run: as §1

[6] = test system: CP265
How it was run: as §1

[7] = test system: CP266
How it was run: as §1

[8] = test system: CP268
How it was run: as §1

[9] = test system: CP269
How it was run: as §1

[10] = test system: CP286
How it was run: as §1

[11] = test system: CP291
How it was run: as §1

[12] = test system: CP297
How it was run: as §1

[13] = test system: CP305
How it was run: as §1

[14] = test system: CP315
How it was run: as §1

[15] = test system: CP325
How it was run: as §1

[16] = test system: CP329
How it was run: as §1

[17] = test system: CP335
How it was run: as §1

[18] = test system: DFO2036
How it was run: as §1

[19] = test system: DIV14
How it was run: as §1

[20] = test system: DIV17
How it was run: as §1

Measured: Potency
Potency is read from the fitted curve at half-maximal effect.

Nc1ccn([C@@H]2CS[C@H](CO)O2)c(=O)n1
inactive: all assays above

Nc1ccn([C@@H]2O[C@H](CO)[C@H](O)C2(F)F)c(=O)n1
active: [1] 5.01 µM | [2] 3.55 µM | [3] 1.58 µM | [4] 3.98 µM | [5] 2.69 µM | [6] 3.98 µM | [7] 4.78 µM | [8] 6.01 µM | [9] 4.78 µM | [10] 3.98 µM | [11] 4.26 µM | [12] 6.75 µM | [13] 5.36 µM | [14] 8.49 µM | [15] 2.39 µM | [16] 5.36 µM | [17] 2.39 µM | [18] 0.282 µM | [19] 0.849 µM | [20] 0.953 µM

Nc1ccc(S(=O)(=O)Nc2ncccn2)cc1
not listed: [14]
inactive: all other assays above

COc1cc(C(=O)NS(=O)(=O)c2ccccc2C)ccc1Cc1cn(C)c2ccc(NC(=O)OC3CCCC3)cc12
not listed: [9] | [12] | [14] | [17] | [19] | [20]
inactive: all other assays above

CN1c2cc(O)c(N=NC(N)=O)cc2CC1S(=O)(=O)O (stereo unspecified)
inactive: all assays above

C[C@H]1C[C@@H]2[C@@H]([C@@H](O)C[C@@]3(C)[C@H]2CC[C@]3(O)C(=O)CO)[C@@]2(C)C=CC(=O)C=C12
not listed: [12]
inactive: all other assays above

O=c1[nH]c(=O)n(C2CCCO2)cc1F (stereo unspecified)
inactive: all assays above

COC(=O)C[C@](O)(CCCC(C)(C)O)C(=O)O[C@@H]1C(OC)=C[C@]23CCCN2CCc2cc4c(cc2[C@H]13)OCO4
active: [1] 0.0282 µM | [2] 0.0316 µM | [3] 0.0316 µM | [4] 0.0282 µM | [5] 0.0338 µM | [6] 0.0316 µM | [8] 0.0379 µM | [9] 0.0338 µM | [10] 0.0282 µM | [11] 0.0338 µM | [12] 0.0169 µM | [13] 0.0338 µM | [14] 0.0239 µM | [15] 0.0338 µM | [17] 0.0213 µM | [18] 0.0224 µM | [19] 0.0269 µM | [20] 0.0239 µM

CCC1=C[C@@H]2CN(C1)Cc1c([nH]c3ccccc13)[C@@](C(=O)OC)(c1cc3c(cc1OC)N(C)[C@@H]1[C@@](O)(C(=O)OC)[C@H](OC(C)=O)[C@]4(CC)C=CCN5CC[C@]31[C@@H]54)C2
active: [1] 3.98 µM | [2] 2.82 µM | [3] 2 µM | [4] 2.82 µM | [5] 3.01 µM | [6] 2 µM | [7] 4.26 µM | [8] 3.38 µM | [9] 1.9 µM | [10] 2 µM | [11] 3.01 µM | [12] 3.79 µM | [13] 3.01 µM | [14] 3.79 µM | [15] 3.79 µM | [16] 3.01 µM | [17] 1.69 µM | [18] 2.51 µM | [19] 3.79 µM | [20] 3.79 µM

CC[C@H]1CN2CCc3cc(OC)c(OC)cc3[C@H]2C[C@@H]1C[C@@H]1NCCc2cc(OC)c(OC)cc21
active: [1] 0.316 µM | [2] 0.562 µM | [3] 0.355 µM | [4] 0.126 µM | [5] 0.757 µM | [6] 0.447 µM | [7] 0.675 µM | [8] 0.426 µM | [9] 0.301 µM | [10] 0.158 µM | [11] 0.269 µM | [12] 0.379 µM | [13] 0.379 µM | [14] 0.757 µM | [15] 0.478 µM | [16] 0.379 µM | [17] 0.379 µM | [18] 0.316 µM | [19] 0.379 µM | [20] 0.338 µM

CC=CC1=C(C(=O)O)N2C(=O)[C@H](NC(=O)[C@H](N)c3ccc(O)cc3)[C@@H]2SC1
not listed: [20]
inactive: all other assays above

COC(=O)C1=C(C)NC(C)=C(C(=O)OCCN2CCN(C(c3ccccc3)c3ccccc3)CC2)C1c1cccc([N+](=O)[O-])c1 (stereo unspecified)
active: [1] 4.47 µM | [2] 2.82 µM | [3] 3.55 µM | [4] 2.51 µM | [5] 4.78 µM | [7] 6.75 µM | [8] 4.78 µM | [9] 4.26 µM | [10] 2.51 µM | [11] 4.78 µM | [12] 4.26 µM | [13] 5.36 µM | [14] 4.78 µM | [15] 3.79 µM | [16] 4.78 µM | [17] 1.69 µM | [18] 1.78 µM | [19] 3.79 µM | [20] 1.69 µM

CC(C)(C)NC(=O)[C@H]1CN(Cc2cccnc2)CCN1C[C@@H](O)C[C@@H](Cc1ccccc1)C(=O)N[C@H]1c2ccccc2C[C@H]1O
inactive: [5]
active: [2] 12.6 µM | [9] 13.5 µM | [11] 15.1 µM | [13] 13.5 µM | [17] 12 µM | [19] 13.5 µM

COc1c(N2C[C@@H]3CCCN[C@H]3C2)c(F)cc2c(=O)c(C(=O)O)cn(C3CC3)c12
not listed: [8] | [13]
inactive: all other assays above

O=C(O)CO.[NH2-].[NH2-].[Pt+2]
not listed: [20]
inactive: all other assays above

CC1(C)O[C@@H]2C[C@@H]3[C@H]4C[C@@H](F)C5=CC(=O)C=C[C@]5(C)[C@@]4(F)[C@@H](O)C[C@]3(C)[C@]2(C(=O)CO)O1
inactive: [1] | [2] | [3] | [4] | [5] | [6] | [10] | [17] | [18]
